# Assay outcomes: PubChem BioAssay, National Center for Advancing Translational Sciences (NCATS)
# IL-1B inflam inh: inhibitors of inflammasome signaling (IL-1 beta secretion) | activity change, % at 57.5 µM | hit rate 4.7% among 360,000 | THP-1 LPS/ATP IL-1B secretion, AlphaLISA, 16 h; hits give low values | AID 743279; in the data active means activity change below about -50%; inconclusive means mostly about -30% to -49%
#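 THP-1 cells pretreated 1 hr with compounds (up to 57.5 uM final), then stimulated with LPS (250 ng/mL final) plus ATP (1.25 mM final); secreted IL-1B measured by AlphaLISA after 16 hr, decreased signal indicating inhibition.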
# TDP1 cell CPT: DT40-hTDP1 cell growth loss with CPT; chicken DT40 Tdp1-/-;hTDP1 cells + 20 nM CPT, ATP luminescence, 48 h; Potency, µM (top dose mostly 46.2 µM), actives largely listed as inhibitors; hit rate 12% among 420,000; further: nearly all actives have a fitted effect of over 55% in size
#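 Chicken DT40 Tdp1-/- cells stably complemented with human TDP1 were seeded at 400 cells/well in medium containing 20 nM camptothecin, exposed to pin-transferred compounds, and grown at 37 °C for at least 48 hr. Viability was read as ATP luminescence.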
# HepG2 viability: counter-screen for TGF-b inhibitors: cytotoxicity in HepG2 cells; Potency, µM (titrated, usually from 46.1 µM), actives largely listed as cytotoxic; HepG2 CAGA-GFP viability, ATP luminescence, 18 h; AID 588856; hit rate 0.76% among 410,000
#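 CellTiter-Glo luminescence gave cytotoxicity after 18 hours at 37 degrees C. The cells were HepG2 CAGA-GFP in 1% FBS DMEM, stimulated with 500 pg/mL TGF-beta after compound addition. %Activity was normalised to no-cell wells (complete cell-killing) and DMSO (no toxicity), and curves were fitted and classified.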
# TDP1 cell noCPT: qHTS for Inhibitors of human tyrosyl-DNA phosphodiesterase 1 (TDP1): qHTS in cells in absence of CPT. DT40 Tdp1-/- hTDP1 cells, no CPT, ATP luminescence, 48 h. hit rate 15% among 420,000. Potency, µM (series often up to 46.2 µM), most hits filed as inhibitors; further: nearly all actives have a fitted effect of over 55% in size
#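 Growth of hTDP1-complemented DT40 Tdp1-knockout cells is measured by ATP luminescence after at least 48 hr compound exposure at 37 °C, with DMSO substituting for the 20 nM CPT used in the parallel screen.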
# TDP1 block: inhibitors of human tyrosyl-DNA phosphodiesterase TDP1 | hit rate 0.28% among 350,000 | Q9NUW8 | recombinant TDP1, AlphaScreen DNA substrate cleavage | AID 485290 | Potency, µM (titrated, usually from 130 µM), most hits filed as inhibitors; further: nearly all actives have a fitted effect of over 40% in size
# Target sequence (Q9NUW8 whole entry, looked up): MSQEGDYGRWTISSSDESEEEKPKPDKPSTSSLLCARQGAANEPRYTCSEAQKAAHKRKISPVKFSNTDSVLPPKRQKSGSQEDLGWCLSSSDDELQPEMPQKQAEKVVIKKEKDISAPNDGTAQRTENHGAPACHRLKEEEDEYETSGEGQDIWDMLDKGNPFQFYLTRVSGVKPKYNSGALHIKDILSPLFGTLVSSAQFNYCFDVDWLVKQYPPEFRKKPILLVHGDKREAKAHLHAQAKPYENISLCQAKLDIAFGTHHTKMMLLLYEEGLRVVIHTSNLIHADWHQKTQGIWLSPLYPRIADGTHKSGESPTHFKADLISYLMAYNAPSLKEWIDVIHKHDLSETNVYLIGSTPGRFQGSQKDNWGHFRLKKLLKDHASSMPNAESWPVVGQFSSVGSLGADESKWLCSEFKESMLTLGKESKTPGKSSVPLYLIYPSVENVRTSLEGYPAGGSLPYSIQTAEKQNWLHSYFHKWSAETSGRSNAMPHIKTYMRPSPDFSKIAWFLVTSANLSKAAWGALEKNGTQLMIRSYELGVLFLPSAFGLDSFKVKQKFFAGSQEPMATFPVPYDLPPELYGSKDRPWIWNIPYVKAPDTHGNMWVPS
#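 Recombinant E. coli-expressed Tdp1 (1 nM) preincubated with compound 15 min at RT, then 5'-biotin/3'-phosphotyrosine-FITC DNA substrate (15 nM) added for 5 min. AlphaScreen beads (10 ug/ml) added, 10 min RT; tyrosine-FITC cleavage read as signal loss.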
# TGFb SMAD3 inh: TGF-b pathway inhibition; HepG2 CAGA-GFP TGF-b/SMAD3 reporter, GFP fluorescence, 18 h; TGF-beta stimulated, 500 pg/mL final; Potency, µM (titrated, usually from 46.1 µM), hits mostly inhibitors; AID 588855; hit rate 1.2% among 410,000; further: nearly all actives have a fitted effect of over 65% in size
#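 Read-out: total well GFP (ex488/em500-530) summed from mean per-cell fluorescence. Cells: HEPG2 CAGA-GFP, 1% FBS DMEM, 18 h at 37 degrees C with 500 pg/mL final TGF-beta. Unstimulated wells served as the full-inhibition control; stimulated DMSO wells = 0%.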
# A number is an active result; 0 = inactive; ? = inconclusive; - = no result given; ! = a repeat was not active; [ ] = dose if it differs, or a comment. Shown are actives, neighbours in structure and some others; about 19% of the full set was active somewhere. Unless noted, the call rests on the fitted dose curve; in most records, active means well fitted curve in the direction sought with a large enough effect; inconclusive means small, poorly fitted or top-dose-only effect, or another doubt; inactive means no such curve, though single readings can be large; an effect the other way counts as inactive or inconclusive.
SMILES,IL-1B inflam inh,TDP1 cell CPT,HepG2 viability,TDP1 cell noCPT,TDP1 block,TGFb SMAD3 inh
CN(C)c1ccc(/C=C2\C(=O)/C(=C\c3ccc(N(C)C)cc3)c3ccccc32)cc1,-,?,0,?,-,0
C=CC[C@H](CC(=O)N[C@H](CO)Cc1ccccc1)C(=O)N[C@@H](COC(=O)[C@@H](CC=C)CC(=O)OC(C)(C)C)Cc1c[nH]c2ccccc12,0,?,0,?,0,11.2µM
COc1ccc(C(CNC(=O)C(=O)NC2CCCCC2)N2CCN(C)CC2)cc1 (centres undefined),0,0,0,0,-,0
C[C@@H](CO)[C@H](/C=C/c1ccccc1)CCO[Si](c1ccccc1)(c1ccccc1)C(C)(C)C,-,-,0,-,0,0
CNCC[C@H](Oc1ccccc1OC)c1ccccc1,-,?,-,?,0,-
CCOC(=O)c1c(CN2CCCCC2)n(C)c2cc(Br)c(O)c(CN(C)C)c12,0,18.4µM,0,?,0,0
CCOc1ccccc1NC(=O)CSc1cn[nH]n1,-90.7,0,0,0,-,0
c1ccc(-c2ccc(OCCCNC3CCCC3)cc2)cc1,-,14.6µM,0,?,0,?
O=C1CCN(Cc2ccc(Br)cc2)CCN1[C@H](CO)c1ccccc1,0,?,0,14µM!,-,0
COc1ccc(-c2ccc(CN3C(C(C)C)C(=O)N(Cc4cn(Cc5ccco5)nn4)CCS3(=O)=O)cc2)cc1OC (centres undefined),0,?,0,?,-,0
O=C(NCc1cccc(C(F)(F)F)c1)c1ccc2sc([C@H]3C[C@H](O)[C@@H](CO)O3)nc2c1,0,?,0,16µM,-,0
CN1CCN(c2nc3ccccn3c(=O)c2C=O)CC1,0,0,0,0,-,0
CN1CC(=O)N(CC(=O)Nc2ccc(N3CCOCC3)cc2)C1=O,0,0,0,0,0,0
CCOc1ccc(CCNC(=O)CCNC(=O)c2ccccc2Cl)cc1OCC,0,0,0,0,0,0
Cc1cc(OCC(=O)NC(C)(C)C)ccc1Cl,0,0,0,0,0,0
CCOC(=O)c1nnn2c1nc(N1CCCCC1)c1ccccc12,-,?,0,?,0,0
CCc1cccc2c(C(=O)C(NC(C)CC)c3ccccc3)c[nH]c12 (centres undefined),0,?,0,23µM,0,?
COc1ccc(C(C)C)cc1S(=O)(=O)n1cnc(C)c1,0,16µM,0,23µM,0,?
Cc1cc(C(=O)NCCc2ccc(S(N)(=O)=O)cc2)c(C)o1,0,0,0,0,0,0
CC(C)(C)OC(=O)n1cc(/C=N/NC(=O)c2ccco2)c2ccccc21,-60,0,0,0,0,0
COCC(C)n1c(SCc2ccc(C(=O)OC)cc2)nc2ccccc2c1=O (centres undefined),0,11.6µM,0,9.2µM,0,0
COc1ccc(CCNC(=O)Cn2cccc2C(=O)c2ccccc2)cc1OC,0,0,0,0,0,0
CS(=O)(=O)N(CC(=O)Nc1cccc([N+](=O)[O-])c1)c1cccc(F)c1,?,0,0,0,?,0
O=C(c1ccco1)N1CCN(Cc2cc(=O)c(OCc3ccccc3Cl)co2)CC1,0,0,0,?,0,0
Cn1c(CCN2CCCCC2)nc2cc(NC(=O)COc3ccc(Cl)cc3)ccc21,-83,?,0,?,0,0
SMILES,IL-1B inflam inh,TDP1 cell CPT,HepG2 viability,TDP1 cell noCPT,TDP1 block,TGFb SMAD3 inh
CC(=O)C1(C)CCC2C3C=C(C)C4=CC(=O)CCC4(C)C3CCC21C (centres undefined),-73,18µM,0,23µM,-,0
COc1ccc(NC(=O)Cn2nnc(-c3nc(-c4ccncc4)no3)c2N)cc1OC,-,0,0,0,0,-
CCCCN1Cc2cc(C(=O)c3cc(F)ccc3O)cnc2NC1=O,-57,?,0,?,0,0
CC(=O)Oc1ccccc1N(C(C)=O)S(=O)(=O)c1ccc(C)cc1,0,0,0,0,0,0
CC(=O)Nc1ccc(C2=CC(=O)C[C@H](c3ccc(Cl)cc3)C2)cc1,?,18µM,0,16µM,0,0
CCCOc1ccc(C=Nc2ccc(OC)c(S(=O)(=O)N3CCOCC3)c2)c(O)c1,0,0,0,0,0,0
COc1ccc(C2CC(c3ccc4ccccc4c3)=NN2C(=O)COC(=O)C2CCC(=O)N2)cc1 (centres undefined),-69,16µM,0,?,0,0
C[C@H]1CN([C@@H](C)CO)S(=O)(=O)c2ccc(C#Cc3cccnc3)cc2O[C@@H]1CN(C)C(=O)Nc1ccc2c(c1)OCO2,0,?,0,23µM,-,0
Cn1c(=O)c2c(nc(N/N=C/c3ccc(OC(=O)c4ccco4)cc3)n2Cc2ccccc2)n(C)c1=O,0,11.6µM,0,8.2µM,0,?
CC1C(c2ccccc2)N(C)C(c2ccccc2)CC1(O)c1ccccc1 (centres undefined),0,?,22.4µM,?,0,?
COc1ccc(-n2nc3c(N4CCC(C(=O)N5CCC(C)CC5)CC4)nnc(C)c3c2C)cc1,?,?,0,?,0,?
CC(C)(C)c1ccc(C(O)CCCN2CCC(C(O)(c3ccccc3)c3ccccc3)CC2)cc1 (centres undefined),0,5.8µM,0,4.61µM,0,0
COc1cc(OC)c(N(C)C(=O)c2c(C)oc3ncnc(N4CCCCC4)c23)cc1Cl,-,?,0,16µM,0,0
COc1ccc(CCNC(=O)COc2cc(O)c3c(c2)OC(C)(C)CC3=O)cc1OC,0,?,0,18µM,-,0
Cn1ccsc1=NC(=O)c1ccccc1F,0,0,0,0,0,0
O=C(Cc1ccccc1)NCC(=O)N/N=C/c1ccc(C(=O)O)cc1,0,0,0,0,0,0
Cc1ccccc1NC(=O)c1cccc(NC(=O)c2ccco2)c1,0,0,0,0,-,0
CCN(CC)S(=O)(=O)c1ccc(N2CCOCC2)c(NC(=O)COc2ccccc2C)c1,-56,21µM,0,18µM,0,0
CCC1(CC)C(=O)NC(=O)NC1=S,0,0,0,0,-,0
CCC1CCCCN1CCCNC(=O)c1ccc2c(c1)NC(=O)CS2 (centres undefined),0,0,0,0,0,0
CC1CCCCN1CCCNC(=O)Cn1ncc2c3ccccc3n(C)c2c1=O (centres undefined),-,0,0,0,0,0
COc1ccccc1NC(=O)c1ccc(NC(=O)c2cc3c(s2)CCC3)cc1,0,?,0,16µM,0,0
